# Records with an inconclusive call do not appear. Calls of active or inactive are those of the source. Unless noted, cut-off not given; nearly all actives show AC50 up to about 26 µM.
# Experiments:
# [1] = viability loss in pontine glioma line – cell-based, SU-DIPG-XVII, MIPE5.0, CellTiter-Glo, qHTS, dose response (AID 1347060); details: CellTiter-Glo ATP luminescence;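 on AC50: cells exposed to compound for 48 hours before viability readout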
# [2] = viability loss in pontine glioma line – cell-based, SU-DIPG-XIII, MIPE5.0, CellTiter-Glo, qHTS, dose response (AID 1347064; cut-off not given, nearly all actives have AC50 up to about 23 µM;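 on AC50: cells exposed to compound for 48 hours before the viability read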); details: CellTiter-Glo ATP luminescence
# [3] = viability loss in pontine glioma line – cell-based, SU-DIPG-XXV, MIPE5.0, CellTiter-Glo, qHTS, dose response (AID 1347065); details: CellTiter-Glo ATP luminescence;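 further: cells exposed to compound for 48 hours before ATP readout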
# [4] = JHH-DIPG-1 glioma cell viability, MIPE5.0 library, CellTiter-Glo luminescence, qHTS (AID 1347067); details: JHH-DIPG-1 glioma viability, CellTiter-Glo ATP luminescence;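 further: cells exposed to compound for 48 hours before readout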
# [5] = growth inhibition of DIPG cells – cell-based, MIPE5.0 library, qHTS (AID 1347068; cut-off not given, nearly all actives have IC50 up to about 30 µM;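 on IC50: cells exposed to compound for 48 hours before viability readout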); details: SU-DIPG-XXV viability
# [6] = growth inhibition, single agent or in combination, cell-based, chromothripsis tumors, cisplatin or BGB combos (AID 1671449; in the data active means inhibition above about 80%;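 further: cells exposed for 96 hours; 0% = vehicle DMSO and 100% = killing by high DMSO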); details: LFS_MB_P medulloblastoma cells
# [7] = growth inhibition, single agent and combos, cell-based, chromothripsis tumors, cisplatin or BGB combos (AID 1671450; in the data active means inhibition above about 80%;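 further: cells exposed to compound for four days; 0% = vehicle DMSO and 100% = cell killing by high DMSO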); details: HDN33 neuroblastoma cells, stronger effect = higher value
# [8] = growth inhibition, single agents and combos, ICB984, cell-based, cisplatin or BGB combos, synergistic combos for chromothripsis tumors (AID 1671451; call rule not given here;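 further: cells exposed for 96 hours before readout; 0% = vehicle DMSO and 100% = killing by high DMSO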); details: ICB984 medulloblastoma cells, drug combinations, stronger effect = higher value
# [9] = growth inhibition, single agents and combos, LFS_MB_1R, cell-based, cisplatin or BGB combos, synergistic combos for chromothripsis tumors (AID 1671452; in the data active means inhibition above about 80%;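 further: cells exposed for 96 hours before readout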); details: LFS_MB_1R medulloblastoma cells, stronger effect = higher value
# [10] = growth inhibition, single agents and combos, HTB85, cell-based, BGB or cisplatin IC20 combos, synergistic combos for chromothripsis tumors (AID 1671453; in the data active means inhibition above about 80%;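 further: cells exposed for 96 hours before readout; 0% = vehicle DMSO and 100% = high DMSO killing control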); details: HTB85 osteosarcoma cells, drug combinations, stronger effect = higher value
# [11] = growth inhibition, single agents and combos, CRL2098, cell-based, BGB or cisplatin IC20 combos, synergistic combos for chromothripsis tumors (AID 1671454; in the data active means inhibition above about 80%;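 further: cells exposed for 96 h before readout; 0% = vehicle DMSO and 100% = killing by high DMSO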); details: CRL2098 osteosarcoma cells, drug combinations, stronger effect = higher value
# [12] = growth inhibition, single agents and combos, HD-MB03, cell-based, BGB or cisplatin IC20 combos, synergistic combos for chromothripsis tumors (AID 1671455; in the data active means inhibition above about 83%;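 further: 0% = vehicle DMSO and 100% = high DMSO as cytotoxic control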); details: HD-MB03 medulloblastoma cells, stronger effect = higher value
# [13] = growth inhibition, single agents and combos, UWB1.289, cell-based, BGB or cisplatin combos, synergistic combos for chromothripsis tumors (AID 1671456; in the data active means inhibition above about 80%;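 further: cells exposed to compound for four days; 0% = vehicle DMSO and 100% = killing by high DMSO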); details: UWB1.289 ovarian carcinoma cells, stronger effect = higher value
# [14] = growth inhibition, single agents and combos, LFS_MB_2R, cell-based, cisplatin combos, synergistic combos for chromothripsis tumors (AID 1671457; in the data active means inhibition above about 80%;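 further: cells exposed to compound for four days before readout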); details: LFS_MB_2R medulloblastoma cells, stronger effect = higher value
# [15] = growth inhibition, MDA-MB-436, cell-based, BGB or cisplatin combos, synergistic combos for chromothripsis tumors (AID 1671458; call rule not given here;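 further: cells exposed for 96 hours; 0% = vehicle DMSO and 100% = killing by high DMSO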); details: MDA-MB-436 breast carcinoma growth inhibition, drug combinations, stronger effect = higher value
# [16] = UWB1.289_BRCA1 ovarian cancer growth, cell-based, BGB or cisplatin combinations (AID 1671459; in the data active means inhibition above about 80%); details: UWB1.289 BRCA1 ovarian carcinoma, drug combinations, stronger effect = higher value
# [17] = drug combination toxicity in non-malignant astrocytes – cell-based, BGB or cisplatin IC20 combos, cytotoxicity control for chromothriptic childhood tumor combination screen (AID 1671460; in the data active means inhibition above about 80%;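 further: cells exposed to compounds for 96 hours before viability readout; 0% = vehicle and 100% = killing control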); details: Human astrocytes, viability inhibition, drug combinations, at 0.5 µM, stronger effect = higher value
# [18] = BT084 cell growth, single and combined drugs, ICGC_MB145, cisplatin and BGB IC40 combos (AID 1671461; in the data active means inhibition above about 80%;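 further: cells exposed to drugs for 96 hours; 0% = vehicle DMSO and 100% = high DMSO full killing control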); details: BT084 medulloblastoma cells, drug combinations, stronger effect = higher value
# [19] = RCMB18 cell growth, single agent and combined, cisplatin and BGB IC40 combos (AID 1671462; in the data active means inhibition above about 80%;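 further: cells exposed to compound for four days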); details: RCMB18 medulloblastoma cells, stronger effect = higher value
# [20] = CRL1545 cell growth, single agent and combined, cisplatin and BGB IC20 combos (AID 1671464; in the data active means inhibition above about 80%;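 further: cells exposed to compound for 96 hours before readout; 0% = vehicle DMSO and 100% = high DMSO killing control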); details: CRL1545 osteosarcoma cells, stronger effect = higher value
# [21] = compounds altering circadian rhythm period length – cell-based, LOPAC library, luminescence reporter (AID 2774; call rule not given here;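 further: values are relative to mean of DMSO wells on each plate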); details: circadian reporter cells, at 7 µM, actives lie on both sides
# [22] = viability loss with induced miR-34 in A549 – imaging, A549 dox-inducible miR-34, nuclei and caspase counts, primary screen (AID 1347080;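 active means compounds whose cell count with miR-34 switched on is under 0.7 times the count with it off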); details: A549 miR-34 inducible, Hoechst nuclei count, 48 h
# [23] = MELAS cybrid and Rieske KO viability enhancers – cell-based, MELAS cybrids, Rieske KO mouse fibroblasts, CellTiter-Glo, primary screen (AID 1508586;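 active means mean z-score across replicates of 1.96 or higher in either the MELAS or the Rieske mutant cell line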;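 further: z relative to plate mean and SD of compound and empty wells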); details: low glucose
# [24] = measured here: combination with BGB IC40, at 0.05 µM
# [25] = measured here: with BGB IC20 combination, at 0.5 µM
# [26] = measured here: with cisplatin IC20 combination, at 0.5 µM
# [27] = measured here: combination with cisplatin, at 0.5 µM
# [28] = measured here: combination with cisplatin, at 5 µM
# [29] = stronger effect = lower value, cell number ratio, induced over uninduced
# [30] = measured here: relative caspase fold change +Dox/-Dox
# [31] = measured here: total cells with miR-34 induction, stronger effect = lower value
# [32] = measured here: total cells without miR-34 induction
# [33] = MELAS cybrid survival, CellTiter-Glo 48 h, stronger effect = higher value
# [34] = Rieske KO mouse fibroblast survival, CellTiter-Glo 72 h
smiles,measurement,setting,value
CN(C)C/C=C/C(=O)Nc1ccc(C(=O)Nc2cccc(Nc3ncc(Cl)c(-c4c[nH]c5ccccc45)n3)c2)cc1,AC50,[1],0.263 µM (active)
same,AC50,[2],0.209 µM (active)
same,AC50,[3],0.209 µM (active)
same,AC50,[4],0.263 µM (active)
same,IC50,[5],0.295 µM (active)
same,inhibition,"[6]; at 0.5 µM, stronger effect = higher value",-12.9% (inactive)
same,inhibition,"[6]; measured here: combination with BGB IC20, at 0.005 µM",-29.1%
same,inhibition,"[6]; measured here: combination with BGB IC40, at 0.005 µM",-64.8%
same,inhibition,[6]; [24],7.86%
same,inhibition,"[6]; measured here: combination with cisplatin, at 0.5 µM, stronger effect = higher value",-42.5%
same,inhibition,"[6]; measured here: combination with cisplatin, at 5 µM, stronger effect = higher value",89.6%
same,inhibition,"[7]; BGB combo, at 5 µM",97.3%
same,inhibition,[7]; at 0.5 µM,42.9% (inactive)
same,inhibition,"[7]; cisplatin combo, at 5 µM",98.3%
same,inhibition,[7]; [25],43.5%
same,inhibition,[7]; [26],38.3%
same,inhibition,"[7]; single agent, at 5 µM",98.9%
same,inhibition,"[8]; BGB IC20 combo, at 0.005 µM",97.6%
same,inhibition,"[8]; BGB IC40 combo, at 0.005 µM",98.3%
same,inhibition,"[8]; BGB IC40 combo, at 0.05 µM",102%
same,inhibition,[8]; at 0.5 µM,-27.1% (inactive)
same,inhibition,"[8]; cisplatin combo, at 0.05 µM",102%
same,inhibition,"[8]; cisplatin combo, at 0.5 µM",-38.3%
same,inhibition,"[8]; cisplatin combo, at 5 µM",33.8%
same,inhibition,"[8]; measured here: 5 uM single agent, at 5 µM",11.6%
same,inhibition,[9]; at 0.5 µM,103% (active)
same,inhibition,[9]; [24],23.8%
same,inhibition,[9]; [27],101%
same,inhibition,[9]; [28],97.5%
same,inhibition,[10]; at 0.5 µM,91.8% (active)
same,inhibition,"[10]; measured here: with BGB IC20, at 0.5 µM",89.2%
same,inhibition,"[10]; measured here: with BGB IC20, at 5 µM",99.9%
same,inhibition,"[10]; measured here: with cisplatin IC20, at 0.5 µM",92.7%
same,inhibition,"[10]; measured here: with cisplatin IC20, at 5 µM",99.8%
same,inhibition,"[10]; single agent, at 5 µM",100%
same,inhibition,[11]; at 0.5 µM,41.6% (inactive)
same,inhibition,"[11]; measured here: combination with BGB at IC20, at 0.5 µM",72.6%
same,inhibition,"[11]; measured here: combination with cisplatin at IC20, at 0.5 µM",29.6%
same,inhibition,[12]; at 0.5 µM,64.6% (inactive)
same,inhibition,"[12]; measured here: combo with BGB at IC20, at 0.5 µM",57.2%
same,inhibition,"[12]; measured here: combo with cisplatin at IC20, at 0.5 µM",71.3%
same,inhibition,[13]; at 0.5 µM,74.6% (inactive)
same,inhibition,"[13]; measured here: inhibition with BGB combination, at 0.05 µM",9.81%
same,inhibition,"[13]; measured here: inhibition with cisplatin combination, at 0.05 µM",0.164%
same,inhibition,[14]; at 0.5 µM,75.5% (inactive)
same,inhibition,[14]; [27],68.1%
same,inhibition,[14]; [28],91.1%
same,inhibition,[15]; at 0.5 µM,57.8% (inactive)
same,inhibition,"[15]; measured here: BGB combination, at 0.5 µM",51.4%
same,inhibition,"[15]; measured here: BGB combination, at 5 µM",40.9%
same,inhibition,"[15]; measured here: cisplatin combination, at 0.5 µM",50.4%
same,inhibition,"[15]; measured here: cisplatin combination, at 5 µM",69.8%
same,inhibition,"[16]; BGB combination, concentration series, at 5 µM",79.9%
same,inhibition,[16]; at 0.5 µM,84.7% (active)
same,inhibition,"[16]; cisplatin combination, concentration series, at 5 µM",86.1%
same,inhibition,[17],87.2% (active)
same,inhibition,[17]; measured here: combo with BGB IC20,86.5%
same,inhibition,[17]; measured here: combo with cisplatin IC20,83.8%
same,inhibition,[18]; at 0.5 µM,32.3% (inactive)
same,inhibition,"[18]; cisplatin combination, at 0.5 µM",10%
same,inhibition,"[18]; cisplatin combination, at 5 µM",35.4%
same,inhibition,"[18]; measured here: BGB IC40 combination 0.05 uM, at 0.05 µM",15.5%
same,inhibition,"[18]; single agent, at 5 µM",89%
same,inhibition,[19]; at 0.5 µM,66.8% (inactive)
same,inhibition,"[19]; cisplatin combo, at 5 µM",71.7%
same,inhibition,"[19]; measured here: BGB IC40 combination, at 0.05 µM",52.8%
same,inhibition,[19]; [27],69.4%
same,inhibition,"[19]; single agent, at 5 µM",89.7%
same,inhibition,[20]; at 0.5 µM,80.7% (active)
same,inhibition,[20]; [25],72.6%
same,inhibition,[20]; [26],84.4%
same,inhibition,"[20]; single agent, at 0.05 µM",-55.9%
same,inhibition,"[20]; single agent, at 5 µM",99.8%
CN(CCOc1ccc(C[C@H](Nc2ccccc2C(=O)c2ccccc2)C(=O)O)cc1)c1ccccn1,period change,[21],0.085 h (inactive)
same,outcome,[1],inactive
same,outcome,[2],inactive
same,outcome,[3],inactive
same,outcome,[4],inactive
same,outcome,[5],inactive
Cc1cc(C)cc(NC(=O)Cc2ccc(OC(C)(C)C(=O)O)cc2)c1,outcome,[1],inactive
same,outcome,[2],inactive
same,outcome,[3],inactive
same,outcome,[4],inactive
same,outcome,[5],inactive
same,fold change,[22]; [29],0.94 (inactive)
same,fold change,[22]; [30],0.66
same,cell count,[22]; [31],8990
same,cell count,[22]; [32],9560
same,z-score,[23]; [33],-0.243 (inactive)
same,z-score,[23]; [34],-0.194
c1ccc(Cn2c(-c3ccc(OCC(C4CCNCC4)n4c(-c5ccccc5)nc5ccccc54)cc3)nc3ccccc32)cc1 (stereo unspecified),AC50,[1],18.6 µM (active)
same,AC50,[2],20.9 µM (active)
same,AC50,[3],13.2 µM (active)
same,AC50,[4],16.6 µM (active)
same,IC50,[5],23.5 µM (active)
same,fold change,[22]; [29],1.11 (inactive)
same,fold change,[22]; [30],0.359
same,cell count,[22]; [31],5600
same,cell count,[22]; [32],5040
same,z-score,[23]; [33],-0.583 (inactive)
same,z-score,[23]; [34],-1.33
